# Most compounds without a hit are left out; they make up all but 4% or so of the library.
# aDG glyco up: activators of alpha-DG glycosylation, primary screen, uHTS, Pro5-aDG cells, AlphaScreen | alpha-DG glycosylation AlphaScreen (IIH6); 0% Pro5, 100% B10-LARGE cell signal | activation, % at 10 µM | 0.22% of 360,000 active;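 active = activation of at least 8% versus controls, or a plate z-score of at least 8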;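 note: Pro5 are CHO cells carrying HIG-tagged alpha-DG that lacks glycosylation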
# NR3A LBD binder: binders of NR3A ligand-binding domain, primary screen, biophysical, differential scanning fluorimetry, uHTS; Glutamate receptor ionotropic, NMDA 3A (GRIN3A) ligand-binding domain; AID 1259313, 2017; NR3A LBD differential scanning fluorimetry, Tm shift; 0% = protein alone, 100% = glycine-bound protein; 2.5% of 340,000 active; Tm shift relative to glycine control, % at 25 µM;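 active = melting temperature shift of at least 10% of the positive control shift, at one fixed dose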
# ADAM10 inh: human ADAM10 inhibitors, primary screen, biochemical, QFRET, HTS; Disintegrin and metalloproteinase domain-containing protein 10 (Homo sapiens), O14672; recombinant ADAM10, EDANS/DABCYL FRET peptide cleavage, 3 h; inhibition, % at 7 µM; 0.62% of 370,000 active;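 active = inhibition above a per-campaign cutoff equal to the mean of compounds falling between control-based bounds plus 3 SD, cut at about 20% in these data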;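 note: 0% = DMSO wells while the 100% control is not disclosed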
# Target sequence (O14672 214-748 limits assumed): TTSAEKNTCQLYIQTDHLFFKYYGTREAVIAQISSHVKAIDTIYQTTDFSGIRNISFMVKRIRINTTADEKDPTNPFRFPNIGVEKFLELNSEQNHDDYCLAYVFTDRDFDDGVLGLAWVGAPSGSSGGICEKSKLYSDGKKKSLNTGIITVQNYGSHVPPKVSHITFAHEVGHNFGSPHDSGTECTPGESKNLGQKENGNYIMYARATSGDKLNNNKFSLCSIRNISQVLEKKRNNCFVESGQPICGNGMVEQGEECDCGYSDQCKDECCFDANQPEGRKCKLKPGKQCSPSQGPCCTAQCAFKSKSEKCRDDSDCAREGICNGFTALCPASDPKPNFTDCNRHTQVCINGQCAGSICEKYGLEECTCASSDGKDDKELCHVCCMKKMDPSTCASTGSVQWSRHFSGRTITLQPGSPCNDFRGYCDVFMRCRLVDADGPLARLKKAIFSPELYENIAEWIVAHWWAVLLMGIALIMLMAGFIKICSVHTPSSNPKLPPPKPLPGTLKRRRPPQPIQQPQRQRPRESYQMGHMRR
# FAS-TE inh: FAS thioesterase domain inhibitors, primary screen, biochemical, fluorescence intensity, uHTS. recombinant FAS-TE, OMFH fluorogenic substrate, fluorescence endpoint. 0.67% of 360,000 active. Fatty acid synthase (Homo sapiens), P49327. AID 602261, 2012. inhibition, % at 15 µM;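 active = compounds whose normalised, plate-corrected inhibition of enzyme fluorescence in the single-dose primary screen is 50% or more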;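 note: 0% = DMSO with enzyme and 100% = substrate without enzyme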
# ADAM17 inh: ADAM17 inhibitors, primary screen, biochemical, QFRET; Disintegrin and metalloproteinase domain-containing protein 17 (Homo sapiens), P78536; recombinant ADAM17, EDANS/DABCYL FRET peptide cleavage; inhibition, % at 6.95 µM; 0.83% of 370,000 active;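 active = inhibition above the mean of compounds lying between control limits plus 3 SD, set per campaign, cut at about 8.5% in these data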;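 note: 0% = DMSO-only wells as the low control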
# An asterisk follows results filed as active; i = inactive; nt = no result shown.
SMILES,aDG glyco up,NR3A LBD binder,ADAM10 inh,FAS-TE inh,ADAM17 inh
CC(/C=C1\SC(=S)N(CCC(=O)Nc2ccccc2O)C1=O)=C\c1ccccc1,-1,20*,8,10,1
Cc1cccc(OCC(=O)Nc2ccc(NC(=O)c3ccccc3)cc2)c1,0,12*,4,3,1
CCCCC(=O)N1CCN(c2nc(-c3ccc(F)cc3)cs2)CC1,0,-2,-2,5,-2
S=C(Nc1ccccc1)Nc1cccc(Br)c1,0,16*,-5,0,-4
Cc1nn(-c2ccccc2)c(C)c1/C=N/NC(=O)CSc1nnc(SCc2ccccc2Cl)s1,0,11*,4,11,3
Cc1nonc1OCCCNc1ccc([N+](=O)[O-])cc1Cl,0,-1,-4,32,0
O=c1c2c(ncn2C2CCCC2)n(Cc2ccccc2)c(=O)n1CCOc1ccccc1,0,15*,9,15,6
Oc1cccc(C2c3[nH]c4ccccc4c3CCN2Cc2ccc3c(c2)CCO3)c1 (configuration not stated),0,11*,-6,14,0
Cc1ccc(NC(=S)N/N=C/c2c(C)[nH]c3ccccc23)cc1,0,22*,4,11,1
Cc1cnc(NC(=O)c2cc3c(s2)CCCC3)s1,0,23*,0,2,2
O=C(CSc1ccc(Cl)cc1)Nc1ccc(NC(=O)c2ccco2)cc1,0,21*,-1,-5,-4
O=C(Nc1ccnn1C1CCN(Cc2ccccn2)CC1)c1cccc(F)c1,0,1,-6,-4,-3
O=C(Nc1ccc(S(=O)(=O)N2CCOCC2)cc1)c1ccc(Cl)c([N+](=O)[O-])c1,0,35*,-9,44,-2
COc1ccc(NC(=O)COc2ccc(C)cc2)c([N+](=O)[O-])c1,nt,13*,-4,nt,2
O=C(Nc1ccc(NC(=O)c2cccs2)cc1)c1cccnc1,0,8,-2,-6,-4
Cc1ccc(S(=O)(=O)N2CCN(CC(=O)N/N=C\c3ccc(O)c(O)c3)CC2)cc1,0,0,-14,-3,-9
CCOC(=O)c1c(C)n(C)c2cc(-c3cccc(C(F)(F)F)c3)c(O)cc12,0,13*,-12,-1,0
O=S(=O)(N/N=C\c1cn(-c2ccccc2)nc1-c1ccccc1)c1ccccc1,0,20*,12,24,3
CCC(=O)c1ccc(OCC(=O)OCC(=O)c2cc(C)n(C)c2C)cc1,0,13*,-4,3,0
CN1CCN(CC(O)(c2ccc(Cl)cc2)c2ccc(Cl)cc2)CC1,4,-3,4,4,0
CC1CC(CCC(=O)NC(=S)Nc2ccc(Cl)cn2)C(=O)O1 (configuration not stated),0,16*,-5,-7,-4
Cc1cc(=O)oc2cc(OCCSCCN3CCCC3)ccc12,0,12*,-99,-5,-40
CC(=O)NC(c1cccs1)c1cc(Cl)c2ccccc2c1O (configuration not stated),0,-10,-316,6,-76
O=C(Nc1ccc(S(=O)(=O)N2CCCC2)cc1)c1ccc([N+](=O)[O-])cc1,0,27*,1,3,2
Cc1cc(C)nc(SCC(=O)n2c3c(c4ccccc42)CCCC3)n1,0,13*,-6,5,-5
SMILES,aDG glyco up,NR3A LBD binder,ADAM10 inh,FAS-TE inh,ADAM17 inh
Cc1cccc(CS(=O)(=O)c2ncc(Cl)c(C(=O)Nc3nnc(C(C)C)s3)n2)c1,0,3,nt,8,nt
CCOC(=O)/C(C#N)=N/Nc1ccc(S(=O)(=O)N2CCc3ccccc32)cc1,0,24*,6,29,7
COc1ccccc1N1C(=O)c2ccccc2NC1c1cc(OC)c(OC)c(OC)c1 (configuration not stated),0,-2,i,-3,-393
O=C(N/N=C/c1ccc(Cl)c([N+](=O)[O-])c1)c1cc(-c2ccc3c4c(cccc24)CC3)n[nH]1,0,-2,-1,10,-2
Cc1ccc(-c2nn(-c3ccccc3)cc2C(=O)Nc2ccc(C)c(S(=O)(=O)N3CCOCC3)c2)cc1,2,8,10,41,4
CC1(C(=O)NS(=O)(=O)c2ccc(C#N)cc2)CCN1C(=O)CCc1ccc(Cl)cc1Cl (configuration not stated),0,nt,-5,42,-2
Oc1ccc(C2=NN(c3ccccc3)C(c3ccc(F)cc3)C2)cc1 (configuration not stated),0,21*,i,32,i
Cc1ccc[n+](CC(=O)Nc2nc3ccccc3s2)c1,0,-1,-9,0,2
O=C(NNC(=S)NC(=O)c1ccc(Br)cc1)c1cccc([N+](=O)[O-])c1,0,-3,16,31,7
Cc1ccc(-c2cc(-c3nnc4sc(Cc5cccs5)nn34)[nH]n2)cc1,nt,nt,-8,nt,0
O=C1c2ccccc2-c2ccc(P(=O)(O)O)cc21,nt,nt,-1,nt,0
Cc1c(C(=O)N/N=C/c2cccs2)nnn1-c1nonc1N,0,10*,-69,-2,3
CCn1c(=O)n(CC(=O)NCc2ccco2)c(=O)c2ccccc21,0,11*,7,-2,-4
O=C1CCCC(O)=C1C=Nc1ccc2c(c1)oc1ccccc12,0,-2,-28,13,-10
Cc1cc(N2CCOCC2)n2nc(C(F)(F)F)c(-c3ccccc3)c2n1,0,1,-6,3,-5
O=C(CCN1C(=O)/C(=C\c2ccccc2)SC1=S)NNC(=O)c1ccccc1O,0,12*,3,13,1
COC(=O)/C(C#N)=C\c1c(OC)[nH]c2ccccc12,0,-1,9,-4,4
Cc1noc(C)c1S(=O)(=O)N1CCN(c2ccc([N+](=O)[O-])cc2)CC1,0,1,-7,10,-4
CC(C)=CCc1c(O)cc(O)c2c(=O)c3c(CC=C(C)C)c(O)ccc3oc12,nt,26*,nt,nt,nt
O=C(COc1ccc(/C=N/NS(=O)(=O)c2ccccc2)cc1)Nc1cccc(Cl)c1,0,16*,10,18,3
O=C(NC1=NCCS1)c1sc2ccccc2c1Cl,0,2,-21,2,-7
CCC(CO)NCc1sccc1C (configuration not stated),0,1,4,-5,-1
CC1CC2(C)CC(C)C1(COC(=O)Nc1ccccc1)CO2 (configuration not stated),0,7,-3,-4,3
O=C(CSc1ccccc1)NCC1(N2CCOCC2)CCCCC1,0,-1,0,-4,4

# Bioassay records deposited in PubChem by several laboratories.
